# Compounds without any hit were thinned out: in the full panel of roughly 83,000, 20% have a hit.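 Growth was measured after 48 h exposure to one concentration of compound in 96-well plates. Values under 10 count as active.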 Active and inactive are the calls of the source.
# Experiments:
# Experiment in all cases: NCI-60 one-dose screen, 48 h (100 = growth as untreated, 0 = no growth, -100 = all killed)
# Conditions in all cases: 10 µM unless noted
# NCI-H23 lung = system: NCI-H23 lung
# NCI-H226 lung = system: NCI-H226 lung
# HOP-62 NSCLC = system: HOP-62 NSCLC
# NCI-H460 lung = system: NCI-H460 lung
# HOP-92 NSCLC = system: HOP-92 NSCLC
# NCI-H522 lung = system: NCI-H522 lung
# 786-0 renal = system: 786-0 renal
# COLO 205 colon = system: COLO 205 colon
# DU-145 prostate = system: DU-145 prostate
# K-562 leukemia = system: K-562 leukemia
# MALME-3M melanoma = system: MALME-3M melanoma
# MDA-MB-231 breast = system: MDA-MB-231 breast
# RXF 393 renal = system: RXF 393 renal
# SF-268 CNS = system: SF-268 CNS
# SF-295 CNS = system: SF-295 CNS
# SF-539 CNS = system: SF-539 CNS
# UACC-257 melanoma = system: UACC-257 melanoma
# M14 melanoma = system: M14 melanoma
# A549/ATCC NSCLC = system: A549/ATCC NSCLC
# NCI-H322M lung = system: NCI-H322M lung
Structure (SMILES),growth (NCI-H23 lung),growth (NCI-H226 lung),growth (HOP-62 NSCLC),growth (NCI-H460 lung),growth (HOP-92 NSCLC),growth (NCI-H522 lung),growth (786-0 renal),growth (COLO 205 colon),growth (DU-145 prostate),growth (K-562 leukemia),growth (MALME-3M melanoma),growth (MDA-MB-231 breast),growth (RXF 393 renal),growth (SF-268 CNS),growth (SF-295 CNS),growth (SF-539 CNS),growth (UACC-257 melanoma),growth (M14 melanoma),growth (A549/ATCC NSCLC),growth (NCI-H322M lung)
CN(C)c1ccc(C(=C2C=CC(=[N+](C)C)C=C2)c2ccc(N(C)C)cc2)cc1,-19.9% (active),-73.1% (active),-75.5% (active),-39% (active),-70.1% (active),-44.9% (active),-96.2% (active),-84.3% (active),-91.8% (active),-10.4% (active),-81.4% (active),-56.5% (active),-92.2% (active),-74.1% (active),-55.2% (active),-70.6% (active),-62.7% (active),-80.2% (active),,
CCOc1ccc2c(c1)/C(=C\C=C\C1CC(C)C3CC(OCC)CCC3N1CC)CC(C)N2CC (stereo unspecified),14.5% (inactive),18.1% (inactive),11.6% (inactive),8.11% (active),,-19.3% (active),10.3% (inactive),-46.7% (active),14.8% (inactive),4.61% (active),-30.1% (active),13.6% (inactive),,21.7% (inactive),,19.5% (inactive),-25.2% (active),14.9% (inactive),4.18% (active),
Oc1ccccc1N=Cc1ccccc1,64.2% (inactive),86.3% (inactive),99.1% (inactive),94.4% (inactive),102% (inactive),81.1% (inactive),,125% (inactive),83.5% (inactive),48.6% (inactive),95.6% (inactive),,117% (inactive),89.9% (inactive),111% (inactive),108% (inactive),94.3% (inactive),87.6% (inactive),98.2% (inactive),
CC(C)c1ccc(C(=O)OC2CCCC2)cc1,100% (inactive),,93.1% (inactive),105% (inactive),80.2% (inactive),103% (inactive),107% (inactive),103% (inactive),106% (inactive),120% (inactive),101% (inactive),103% (inactive),118% (inactive),95.1% (inactive),106% (inactive),108% (inactive),125% (inactive),93.9% (inactive),117% (inactive),99.2% (inactive)
O=C/C=C/c1ccc([N+](=O)[O-])cc1,96.7% (inactive),101% (inactive),104% (inactive),106% (inactive),117% (inactive),97.3% (inactive),102% (inactive),115% (inactive),102% (inactive),95.8% (inactive),99.6% (inactive),,116% (inactive),98.2% (inactive),105% (inactive),99.3% (inactive),97.7% (inactive),93.3% (inactive),93.4% (inactive),
COc1cc(/C=C/c2ccnc3ccccc23)cc(OC)c1OC,26.5% (inactive),38.3% (inactive),28.1% (inactive),22.4% (inactive),,26.8% (inactive),39.6% (inactive),22.5% (inactive),64.4% (inactive),8.29% (active),40.3% (inactive),47.1% (inactive),22.1% (inactive),48.2% (inactive),32.4% (inactive),46.1% (inactive),58.7% (inactive),13.3% (inactive),37% (inactive),

# Reference: PubChem BioAssay (NCI)
